This note sets out measurements from PubChem BioAssay (Tox21).

Molecules are shown by their SMILES. A number with no mark means an inactive call. Activity calls are given as the source filed them. Calls follow the shape of the dose curve; as a rule, active = well fitted curve in the direction sought with a large enough effect in the repeat runs; inconclusive = weak or mixed curves; inactive = flat fitted curve, though single readings scatter.
% is scaled to controls: 0 for no effect and ±100 for the full control effect.

A short description of the assay: qHTS assay to test for compound auto fluorescence at 535 nm (green) in HEK293 cell free culture (AID 720682). Particulars: cell-free medium, green autofluorescence 485/535 nm, stronger effect = higher value; series mostly up to 91.3 µM; activity change: at the top concentration. The text has this: U.S. Tox21 Program National Center for Advancing Translational Sciences [NCATS] NIH Chemical Genomics Center [NCGC] U.S. Environmental Protection Agency [EPA] National Institutes of Environmental Health Sciences [NIEHS] National Toxicology Program [NTP] U.S. Food and Drug Administration [FDA] Tox21 Assay Overview: Compound auto fluorescence often interferes with screening of the compound library against various biological targets and signaling pathways. Some of these compounds may have fluorophoric properties. Such properties may interfere with the assay outputs resulting in false positives and/or negatives. To decrease such complications and ensure the compound activities are relevant in terms of biological response, the Tox21 10K compound library was screened for auto fluorescence. From the fluorophores used as reporter signals in our screening assays, the auto fluorescence equivalencies of compounds against three fluorophores have been evaluated: Triamterene, Fluorescein and Rose Bengal sodium for blue, green and red fluorescence, respectively. The fluorescence intensities were measured using Excitation/Emission wavelengths at 405/460nm, 485/535nm and 540/590nm for blue, green and red labels, respectively. This assay includes the green fluorescence data.
Tox21 Assay Protocol Summary: 5 uL of culture medium (DMEM containing 10% FBS) per well was dispensed into black wall/clear bottom 1536-well plates using a Multidrop Combi Dispenser (ThermoFisher Scientific, Waltham, MA). After 23 nL compound or DMSO vehicle was transferred into assay plate by a pintool work station (Kalypsys, San Diego, CA), fluorescence intensities in the assay plates were measured by an Envision (PerkinElmer, Shelton, CT) plate reader using three labels for measuring blue, green and red fluorescence at […] 460, 535 and 590nm respectively.
(Quantitative high-throughput screening tests each substance at several concentrations.)
For the molecule `CCn1cc(C(=O)O)c(=O)c2cc(F)c(N3CCNCC3)cc21`, the outcome was inactive.

On to `CCC(=O)OC`, for which the “activity change” value is 0.0231%.

`C(=C\c1ccccc1)/c1ccccc1`: the “activity change” value was 0.0041% [at 95.7 µM].

On to `O=c1cc(-c2ccccc2)oc2cc(O)cc(O)c12`, for which the “activity change” value was -0.0143%.

Turning to `CO[C@]1(NC(=O)CSC(F)F)C(=O)N2C(C(=O)O)=C(CSc3nnnn3CCO)CO[C@H]21`, the “activity change” value is 0.0452% [at 46 µM].

Turning to `OCCN1CCN(CCCN2c3ccccc3Sc3ccc(Cl)cc32)CC1`, the activity change was -0.0092% [at 18.6 µM].

Consider `CN1CCCN=C1COC(=O)C(O)(c1ccccc1)C1CCCCC1` (stereo not given), for which the “activity change” value was -0.0331% [at 46 µM].

As to `CC1CC(OC(=O)C(O)c2ccccc2)CC(C)(C)N1C` (stereo not given), the molecule was classed as inactive.

Take `CC(=O)Oc1ccc([N+](=O)[O-])cc1CCl`: the “activity change” value was 0.0056%.

As for `COc1ncnc(NS(=O)(=O)c2ccc(N)cc2)c1OC`, the “activity change” value is -0.098% [at 46 µM].

As to `O=C(/C=C/c1ccc(O)c(O)c1)O[C@@H]1C[C@@](OC(=O)/C=C/c2ccc(O)c(O)c2)(C(=O)O)C[C@@H](O)[C@@H]1O`, the “activity change” value was 0.0972% [at 46 µM].

With `COc1ccccc1N1CCN(CC(O)COc2cccc3ccccc23)CC1` (stereo not given), the “activity change” value was 0.025% [at 46 µM].

Regarding `CC(C)C[C@H](NC(=O)[C@H](CCc1ccccc1)NC(=O)CN1CCOCC1)C(=O)N[C@@H](Cc1ccccc1)C(=O)N[C@@H](CC(C)C)C(=O)[C@@]1(C)CO1`, the “activity change” value is 0.0664% [at 46 µM].

`OC[C@H]1O[C@@H](n2cnc3c(=S)nc[nH]c32)[C@H](O)[C@@H]1O`: the “activity change” value is -0.0249% [at 46 µM].

As for `COC(=O)CS`, the “activity change” value was 0.0311%.

For `CC(C)=CCC1C(=O)N(c2ccccc2)N(c2ccccc2)C1=O`, the “activity change” value was -0.362% [at 46 µM].

With `C=C(C)CCCC(C)CCO` (stereo not given), the “activity change” value was 0.0256%.

Take `NCCNCCO`: the “activity change” value was 0.144% [at 95.7 µM].

Consider `COc1cc(Nc2c(C#N)cnc3cc(OCCCN4CCN(C)CC4)c(OC)cc23)c(Cl)cc1Cl`, for which the “activity change” value was -0.0833% [at 46 µM].

Consider `CCC1NC(=O)c2cc(S(N)(=O)=O)c(Cl)cc2N1` (stereo not given), for which the activity change is -0.178% [at 18.6 µM].

On to `Cc1cc(=O)c2c(O)c3c(O)cc(=O)c4c3c3c(cc(O)c1c23)C(C)(C)C=4O`, for which the “activity change” value is 3.9% [at 46 µM].

For the molecule `Cc1cscn1`, the “activity change” value was -0.0377%.

On to `Nc1nnc(-c2ccc([N+](=O)[O-])o2)o1`, for which the “activity change” value was -0.0529%.

Turning to `C=CCc1ccccc1OCC(O)CNC(C)C` (stereo not given), the “activity change” value was 0.216% [at 46 µM].

Consider `CC1(C)O[C@@H]2C[C@H]3[C@@H]4C[C@H](F)C5=CC(=O)C=C[C@]5(C)[C@H]4[C@@H](O)C[C@]3(C)[C@]2(C(=O)CO)O1`, for which the activity change is -0.178% [at 18.6 µM].

Take `CC(C)(c1ccccc1)c1ccccc1`: the “activity change” value is -0.174%.

With `O=C(CCc1ccc(O)cc1)c1c(O)cc(O)cc1O`, the “activity change” value is 0.103% [at 95.7 µM].

Turning to `CC(=O)[C@H]1[C@H](C#N)C[C@H]2[C@@H]3CC=C4C[C@@H](O)CC[C@]4(C)[C@H]3CC[C@@]21C`, the “activity change” value was -0.019%.

As for `Nc1nc2ccc([N+](=O)[O-])cc2s1`, the “activity change” value was -0.184%.

With `C[C@]12CC[C@@H]3c4ccc(O)cc4CC[C@H]3[C@@H]1CC[C@@H]2OC(=O)CCC1CCCC1`, the outcome was inactive.

For the molecule `CC1(C)[C@H](C(=O)O)N2C(=O)C[C@H]2S1(=O)=O`, the “activity change” value is 0.0022% [at 46 µM].

As to `O=C1c2ccccc2C(=O)N1CCc1noc(-c2ccc(CN3CCCCCC3)s2)n1`, the “activity change” value was 0.0078%.

For `CN(C)CCC=C1c2ccccc2C=Cc2ccccc21`, the “activity change” value was -0.0779% [at 46 µM].

For the molecule `CC1CC(C)C(=O)C1=O` (stereo not given), the “activity change” value is 0.0536%.

Regarding `COc1cc(C(=O)NC2CCN(C)CC2)ccc1Nc1ncc2c(n1)N(C1CCCC1)CC(F)(F)C(=O)N2C`, the “activity change” value was -0.07%.

`CC1=C(Br)C(=O)C(Br)=C/C1=C(/c1ccccc1S(=O)(=O)O)c1cc(Br)c(O)c(Br)c1C`: the “activity change” value is -0.749%.

Consider `CCOC(=O)c1ccccc1C(=C1C=C(Br)C(=O)C(Br)=C1)c1cc(Br)c(O)c(Br)c1`, for which the “activity change” value is -0.0891%.

Consider `O[C@@H]1CO[C@H]2[C@@H]1OC[C@@H]2O`, for which the “activity change” value was -0.026% [at 46 µM].

For `OCCOCC#CCOCCO`, the “activity change” value was -0.0358%.

Regarding `CC(C)COCC(CN(Cc1ccccc1)c1ccccc1)N1CCCC1` (stereo not given), the “activity change” value is -0.0284% [at 46 µM].
